Test results from PubChem BioAssay AID1159580 (chemical genetic matrix, 2015).
The campaign covered roughly 5,500 compounds. About 2,000 (36%) were called active. About 18% were inconclusive and are not listed. Rule as the data show it: active = normalized growth mostly below about 0.91 (no sharp cut-off); inconclusive = no clear call, values can overlap the other calls; inactive = mostly above about 0.92. The list shows a part of the results.

Assay: chemical genetic growth profiling, strain panel (AID 1159580);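 also: tested at 20 µM; growth read once vehicle control cultures reached saturation at 30 °C; 1 = growth at the plate median or of vehicle wells; lower values mean less growth of the strain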
Conditions: growth OD

Measured: normalized growth

COc1cc([C@@H]2c3cc4c(cc3[C@H](O)[C@H]3COC(=O)[C@@H]23)OCO4)cc(OC)c1OC
inactive: S. cerevisiae deletion strains, locus YKL009W, strain mrt4, hits give low values 1 | S. cerevisiae deletion strains, locus YKL068W, hits give low values 0.977 | S. cerevisiae deletion strains, locus YKL085W, strain MDH1 (second series), hits give low values 1 | S. cerevisiae deletion strains, locus YKL085W, strain MDH1, hits give low values 1 | S. cerevisiae deletion strains, locus YKL160W, strain elf1, hits give low values 1.02 | S. cerevisiae deletion strains, locus YKR001C, strain vps1, hits give low values 0.978 | S. cerevisiae deletion strains, locus YKR026C, strain gcn3, hits give low values 1.02 | S. cerevisiae deletion strains, locus YKR091W, strain srl3, hits give low values 1.02 | S. cerevisiae deletion strains, locus YLL001W, strain dnm1, hits give low values 1.01 | S. cerevisiae deletion strains, locus YLL026W, hits give low values 1.01 | S. cerevisiae deletion strains, locus YLL041C, strain sdh2, hits give low values 1.02 | S. cerevisiae deletion strains, locus YLR027C, strain aat2, hits give low values 1.03 | S. cerevisiae deletion strains, locus YLR039C, strain RIC1, hits give low values 0.996 | S. cerevisiae deletion strains, locus YLR058C, strain SHM2, hits give low values 1.01 | S. cerevisiae deletion strains, locus YLR102C, strain apc9, hits give low values 0.984 | S. cerevisiae deletion strains, locus YLR113W, strain HOG1, hits give low values 0.997 | S. cerevisiae deletion strains, locus YLR221C, strain rsa3, hits give low values 0.999 | S. cerevisiae deletion strains, locus YLR258W, strain gsy2, hits give low values 1.02 | S. cerevisiae deletion strains, locus YLR262C, strain YPT6 (second series), hits give low values 1.04 | S. cerevisiae deletion strains, locus YLR262C, strain YPT6, hits give low values 0.991 | S. cerevisiae deletion strains, locus YLR268W, strain sec22, hits give low values 0.971 | S. cerevisiae deletion strains, locus YLR320W, strain mms22, hits give low values 1.01 | S. cerevisiae deletion strains, locus YLR330W, strain CHS5, hits give low values 0.998 | S. cerevisiae deletion strains, locus YLR342W, strain FKS1 (second series), hits give low values 1.02 | S. cerevisiae deletion strains, locus YLR342W, strain FKS1, hits give low values 1.02 | S. cerevisiae deletion strains, locus YLR357W, strain rsc2, hits give low values 1.02 | S. cerevisiae deletion strains, locus YLR370C, strain arc18, hits give low values 1.03 | S. cerevisiae deletion strains, locus YLR371W, strain rom2, hits give low values 0.972 | S. cerevisiae deletion strains, locus YLR384C, strain iki3, hits give low values 1.02 | S. cerevisiae deletion strains, locus YLR418C, strain cdc73, hits give low values 1.05 | S. cerevisiae deletion strains, locus YML016C, strain PPZ1, hits give low values 0.997 | S. cerevisiae deletion strains, locus YML032C, strain rad52, hits give low values 1.02 | S. cerevisiae deletion strains, locus YML120C, strain ndi1, hits give low values 1.01 | S. cerevisiae deletion strains, locus YML124C, strain tub3, hits give low values 0.993 | S. cerevisiae deletion strains, locus YMR058W, strain fet3, hits give low values 1.02 | S. cerevisiae deletion strains, locus YMR078C, strain ctf18, hits give low values 0.991 | S. cerevisiae deletion strains, locus YMR125W, strain sto1, hits give low values 1.02 | S. cerevisiae deletion strains, locus YMR129W, hits give low values 1.02 | S. cerevisiae deletion strains, locus YMR205C, strain PFK2, hits give low values 1.02 | S. cerevisiae deletion strains, locus YMR223W, strain ubp8, hits give low values 1.01 | S. cerevisiae deletion strains, locus YMR231W, strain pep5, hits give low values 1.03 | S. cerevisiae deletion strains, locus YMR263W, strain SAP30, hits give low values 1.01 | S. cerevisiae deletion strains, locus YMR307W, strain GAS1, hits give low values 1.05 | S. cerevisiae deletion strains, locus YNL067W, strain RPL9B, hits give low values 1.01 | S. cerevisiae deletion strains, locus YNL071W, strain lat1, hits give low values 1.02 | S. cerevisiae deletion strains, locus YNL153C, strain GIM3, hits give low values 1.03 | S. cerevisiae deletion strains, locus YNL183C, strain NPR1, hits give low values 0.904 | S. cerevisiae deletion strains, locus YNL209W, strain ssb2, hits give low values 1.01 | S. cerevisiae deletion strains, locus YNL233W, strain BNI4, hits give low values 1.01 | S. cerevisiae deletion strains, locus YNL248C, strain rpa49, hits give low values 1.01 | S. cerevisiae deletion strains, locus YNL250W, strain rad50, hits give low values 0.95 | S. cerevisiae deletion strains, locus YNL271C, strain bni1, hits give low values 0.993 | S. cerevisiae deletion strains, locus YNL298W, strain CLA4, hits give low values 0.997 | S. cerevisiae deletion strains, locus YNL307C, strain MCK1, hits give low values 0.992 | S. cerevisiae deletion strains, locus YNL322C, strain KRE1 (second series), hits give low values 1.01 | S. cerevisiae deletion strains, locus YNL322C, strain KRE1, hits give low values 1 | S. cerevisiae deletion strains, locus YNR049C, strain mso1, hits give low values 1.02 | S. cerevisiae deletion strains, locus YNR052C, strain pop2, hits give low values 1.01 | S. cerevisiae deletion strains, locus YOL012C, strain htz1 0.992 | S. cerevisiae deletion strains, locus YOL147C, strain pex11, hits give low values 0.993 | S. cerevisiae deletion strains, locus YOR001W, strain rrp6, hits give low values 1.04 | S. cerevisiae deletion strains, locus YOR061W, strain CKA2, hits give low values 1 | S. cerevisiae deletion strains, locus YOR069W, strain VPS5, hits give low values 0.991 | S. cerevisiae deletion strains, locus YOR070C, strain gyp1, hits give low values 1.02 | S. cerevisiae deletion strains, locus YOR080W, strain dia2, hits give low values 1.03 | S. cerevisiae deletion strains, locus YOR083W, strain WHI5, hits give low values 1.02 | S. cerevisiae deletion strains, locus YOR106W, strain vam3, hits give low values 1.04 | S. cerevisiae deletion strains, locus YOR136W, strain idh2, hits give low values 0.98 | S. cerevisiae deletion strains, locus YOR144C, strain elg1, hits give low values 1 | S. cerevisiae deletion strains, locus YOR184W, strain ser1, hits give low values 0.999 | S. cerevisiae deletion strains, locus YOR231W, strain MKK1, hits give low values 0.996 | S. cerevisiae deletion strains, locus YOR265W, strain rbl2, hits give low values 1.02 | S. cerevisiae deletion strains, locus YOR270C, strain vph1, hits give low values 1.03 | S. cerevisiae deletion strains, locus YOR290C, strain snf2, hits give low values 1.01 | S. cerevisiae deletion strains, locus YOR316C, strain cot1, hits give low values 0.995 | S. cerevisiae deletion strains, locus YPL051W, strain arl3, hits give low values 1.02 | S. cerevisiae deletion strains, locus YPL055C, strain LGE1, hits give low values 1.02 | S. cerevisiae deletion strains, locus YPL078C, strain atp4, hits give low values 1.02 | S. cerevisiae deletion strains, locus YPL106C, strain sse1, hits give low values 1 | S. cerevisiae deletion strains, locus YPL240C, strain hsp82, hits give low values 1.02 | S. cerevisiae deletion strains, locus YPL241C, strain CIN2, hits give low values 1 | S. cerevisiae deletion strains, locus YPL256C, strain CLN2, hits give low values 0.967 | S. cerevisiae deletion strains, locus YPR119W, strain clb2, hits give low values 0.986 | S. cerevisiae deletion strains, locus YPR141C, strain kar3, hits give low values 0.988 | S. cerevisiae deletion strains, locus YPR163C, strain tif3, hits give low values 0.996 | S. cerevisiae deletion strains, locus YPR167C, strain met16, hits give low values 0.989 | S. cerevisiae deletion strains, strain wtn01, hits give low values 0.945 | S. cerevisiae strains, strain wild type, hits give low values 1.02
